Assay outcomes (PubChem BioAssay)
Compounds with a hit are over-represented: about 4.8% of the library has one in this group of screens.
SMARCA2 activ = activators of SMARCA2 function. activation, % at 9.1 µM. AID 652017. MG213 cells, MMTV-luciferase reporter, dexamethasone, overnight. 370,000 compounds, 1% hits; in the data active means activation above about 7.8%;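 further: 0% = vehicle wells and 100% = reference activator wells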
hcDAF12 agonist = activates DAF-12 receptor from parasite H. contortus | 370,000 compounds, 1.4% hits | HEK293 hcDAF-12 lit1-tk-luc reporter, luminescence; 0% DMSO, 100% Δ7-dafachronic acid | activation, % at 6.8 µM | AID 652067;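 active means activation above the mean of all tested compounds plus 3 SD, cut at about 5.5% in these data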;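 further: 100% = response to 3 µM Δ7-dafachronic acid high control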
ssDAF12 agonist = activates DAF-12 receptor from parasite S. stercoralis | AID 652126 | HEK293 ssDAF-12/GRIP1 lit1-tk-luc reporter, luminescence; % of 3 µM dafachronic acid response | activation, % at 6.8 µM | 370,000 compounds, 1% hits;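 active means activation above the mean over all tested compounds plus 3 SD, cut at about 0.9% in these data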;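 further: 0% = DMSO-only wells and 100% = 3 µM delta7-dafachronic acid wells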
DAX1 inh-1 = blocks DAX1 repression of SF-1 activated StAR promoter; HEK293T StAR-luciferase reporter, SF-1/DAX-1 repression relief; 370,000 compounds, 1.1% hits; inhibition, % at 6.8 µM;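 active means inhibition above the mean over all tested compounds plus 3 SD, cut at about 3.6% in these data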;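 further: 0% = DAX-1 cells with DMSO and 100% = cells lacking DAX-1 with DMSO; higher inhibition means more luminescence from relief of DAX-1 repression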
hgDAF12 agonist = agonists of H. glycines DAF-12 nuclear receptor; HEK293 GAL4-hgDAF12 UAS-luciferase reporter, agonist luminescence; normalized to butyrate control; 370,000 compounds, 1.8% hits; activation, % at 6.8 µM;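 active means activation above a cutoff set at the mean of all screened compounds plus 3 SD, cut at about 10% in these data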;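 further: 0% = DMSO wells and 100% = sodium butyrate wells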
DAX1 inh-2 = inhibits human nuclear receptor DAX1. P51843. HEK293 Gal4-DAX1 luciferase reporter, luminescence. inhibition, % at 6.75 µM. 340,000 compounds, 0.99% hits;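 active means inhibition above the mean over all tested compounds plus 3 SD, cut at about 4.2% in these data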;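 further: 0% = DAX1-transfected cells with DMSO and 100% = empty-vector control cells with DMSO; inhibition shows as a rise in luminescence from relieved DAX1 repression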
Target sequence (P51843 207-470 limits assumed): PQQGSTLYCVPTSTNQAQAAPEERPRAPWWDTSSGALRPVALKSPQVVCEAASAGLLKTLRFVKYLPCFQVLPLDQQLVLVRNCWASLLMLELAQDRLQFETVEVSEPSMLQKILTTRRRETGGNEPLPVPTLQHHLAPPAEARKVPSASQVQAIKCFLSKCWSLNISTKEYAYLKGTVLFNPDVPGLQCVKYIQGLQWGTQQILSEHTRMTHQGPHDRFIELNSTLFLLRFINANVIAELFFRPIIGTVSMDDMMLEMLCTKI
* marks the source's active call; other numbers are inactive results.

How did Cc1cc(F)ccc1C(O)c1ncc(-c2ccc3ccccc3c2)[nH]1 (centres undefined) do in these assays?
SMARCA2 activ: -4.2; hcDAF12 agonist: -0.8; ssDAF12 agonist: -0.2; DAX1 inh-1: 3.7*; hgDAF12 agonist: -1.1

Results for COc1ccc(N(CC(=O)NCCC2=CCCCC2)S(=O)(=O)c2ccccc2)c(OC)c1 ?
SMARCA2 activ: -0.8; hcDAF12 agonist: 1.4; ssDAF12 agonist: -1.3; DAX1 inh-1: 0.7; hgDAF12 agonist: -0.7; DAX1 inh-2: 0.9

Results for Cc1nc(NC(=O)c2ccc(Br)o2)ccc1Br ?
SMARCA2 activ: 2.5; hcDAF12 agonist: 3.6; ssDAF12 agonist: -0.5; DAX1 inh-1: 4.0*; hgDAF12 agonist: 5.3; DAX1 inh-2: 0.1

How did Cc1cc(NC(=O)CSc2n[nH]c(N)n2)no1 do in these assays?
SMARCA2 activ: 1.9; hcDAF12 agonist: 0.1; ssDAF12 agonist: -0.7; DAX1 inh-1: 4.3*; hgDAF12 agonist: -0.2; DAX1 inh-2: -0.1

What do the screens show for `CC(C)c1ccc(N(CC(=O)NCCc2ccccc2)C(=O)c2csnn2)cc1`?
SMARCA2 activ: 7.8*; hcDAF12 agonist: 0.1; ssDAF12 agonist: -1.0; DAX1 inh-1: -0.2; hgDAF12 agonist: 2.0; DAX1 inh-2: 1.0

What do the screens show for `COc1ccc(OCc2cc(C(=O)NCc3nc(C)cs3)no2)c(Cl)c1`?
SMARCA2 activ: 7.2; hcDAF12 agonist: -1.9; ssDAF12 agonist: -0.8; DAX1 inh-1: 1.7; hgDAF12 agonist: 9.7; DAX1 inh-2: 0.1

What do the screens show for `COc1ccc(/C=C/C(=O)OCC(=O)N(C)CC(=O)Nc2ccc(C)cc2)c(OC)c1`?
SMARCA2 activ: 1.6; hcDAF12 agonist: 0.4; ssDAF12 agonist: -0.8; DAX1 inh-1: 0.4; hgDAF12 agonist: 1.2; DAX1 inh-2: -0.1

Results for Clc1ccc(CN2CCC(c3ccccc3)CC2)cc1 ?
SMARCA2 activ: 0.5; hcDAF12 agonist: 0.3; ssDAF12 agonist: -0.6; DAX1 inh-1: 0.0; hgDAF12 agonist: 0.1; DAX1 inh-2: 3.1

Results for O=C(CN1CCCCC1)N1CCCc2ccccc21 ?
SMARCA2 activ: 1.1; hcDAF12 agonist: -1.6; ssDAF12 agonist: -0.3; DAX1 inh-1: -0.2; hgDAF12 agonist: -1.0; DAX1 inh-2: -0.4

Results for CCOC(=O)CN1C(=O)N[C@@H](c2cccc(C(F)(F)F)c2)[C@@H](C(=O)OC)[C@H]1C ?
SMARCA2 activ: 0.3; hcDAF12 agonist: -0.1; ssDAF12 agonist: -1.1; DAX1 inh-1: 0.1; hgDAF12 agonist: 1.3; DAX1 inh-2: 1.5

Results for COc1cc2c(cc1OC)C(=Cc1ccc(N(C)C)cc1)C=C2 ?
SMARCA2 activ: 2.2; hcDAF12 agonist: -1.0; ssDAF12 agonist: -0.8; DAX1 inh-1: -0.8; hgDAF12 agonist: 2.3; DAX1 inh-2: 0.6

What do the screens show for `CSCC[C@H](NC(=O)OC(C)(C)C)C(=O)NCC1CCC(C(=O)O)CC1` (some centres undefined)?
SMARCA2 activ: -2.0; hcDAF12 agonist: -1.2; ssDAF12 agonist: -1.8; DAX1 inh-1: -0.1; hgDAF12 agonist: -3.6; DAX1 inh-2: 2.4

Results for Cc1csc(-c2nc3ccccc3n2C(C)c2nc3ccccc3[nH]2)c1 (centres undefined) ?
SMARCA2 activ: -4.5; hcDAF12 agonist: 5.7*; ssDAF12 agonist: 0.3; DAX1 inh-1: 0.7; hgDAF12 agonist: -1.0

What do the screens show for `COc1cccc(NC(=O)C(=O)NCCC2CCCCN2S(=O)(=O)c2cccs2)c1` (centres undefined)?
SMARCA2 activ: 3.4; hcDAF12 agonist: 1.7; ssDAF12 agonist: -0.7; DAX1 inh-1: 4.1*; hgDAF12 agonist: 6.9; DAX1 inh-2: 0.8

How did CCOC(=O)C(c1ccccc1)C(Nc1ccc(Cl)c(Cl)c1)c1ccccn1 (centres undefined) do in these assays?
SMARCA2 activ: 0.2; hcDAF12 agonist: 0.9; ssDAF12 agonist: 1.0*; DAX1 inh-1: -0.3; hgDAF12 agonist: -0.3

What do the screens show for `O=C(NC(=O)c1ccccc1)Nc1ccccc1`?
SMARCA2 activ: 2.3; hcDAF12 agonist: 6.2*; ssDAF12 agonist: 1.3*; DAX1 inh-1: 3.2; hgDAF12 agonist: 11.8*; DAX1 inh-2: -0.4

How did Cc1cccc(-c2cc3nc4c(c(N5CCOCC5)n3n2)CCCC4)c1 do in these assays?
SMARCA2 activ: 6.0; hcDAF12 agonist: 3.2; ssDAF12 agonist: -0.5; DAX1 inh-1: 4.5*; hgDAF12 agonist: 7.7; DAX1 inh-2: 3.4

Results for O=C(Nc1nc2c(s1)CCCC2)Oc1ccccc1 ?
SMARCA2 activ: 2.7; hcDAF12 agonist: 0.2; ssDAF12 agonist: -1.2; DAX1 inh-1: -0.2; hgDAF12 agonist: 1.0; DAX1 inh-2: 1.2

What do the screens show for `O=[N+]([O-])c1ccc(N/N=C/c2ccccc2O)cc1`?
SMARCA2 activ: -2.9; hcDAF12 agonist: 0.2; ssDAF12 agonist: -0.8; DAX1 inh-1: -0.4; hgDAF12 agonist: 3.1; DAX1 inh-2: 0.9

How did Cc1ccnc(NC(=O)c2ccc([N+](=O)[O-])o2)c1 do in these assays?
SMARCA2 activ: 7.7; hcDAF12 agonist: -0.8; ssDAF12 agonist: -0.6; DAX1 inh-1: -1.5; hgDAF12 agonist: 1.5; DAX1 inh-2: -1.6

Results for COc1ccccc1Cc1c(-c2ccc(F)cc2)nc2ccc(Br)cn12 ?
SMARCA2 activ: 2.7; hcDAF12 agonist: 3.0; ssDAF12 agonist: 1.3*; DAX1 inh-1: 0.3; hgDAF12 agonist: 7.8

What do the screens show for `O=C(c1cccc([N+](=O)[O-])c1)c1cc2ccccc2o1`?
SMARCA2 activ: 0.3; hcDAF12 agonist: -0.1; ssDAF12 agonist: -1.3; DAX1 inh-1: -0.1; hgDAF12 agonist: 3.8; DAX1 inh-2: 1.1

How did O=C1OC(Cc2ccccn2)C(O)=C1C1=NCCCCN1 (centres undefined) do in these assays?
SMARCA2 activ: 7.0; hcDAF12 agonist: 3.8; ssDAF12 agonist: -0.6; DAX1 inh-1: 2.3; hgDAF12 agonist: 13.2*; DAX1 inh-2: 5.3*

Results for COC(=O)COc1ccsc1C(=O)OC ?
SMARCA2 activ: -0.3; hcDAF12 agonist: -0.9; ssDAF12 agonist: -1.3; DAX1 inh-1: -0.2; hgDAF12 agonist: -2.0; DAX1 inh-2: 4.2*

Results for C/C(=N\OC(=O)c1ccc(Br)cc1)c1ccccn1 ?
SMARCA2 activ: 0.1; hcDAF12 agonist: 1.5; ssDAF12 agonist: 0.9*; DAX1 inh-1: 0.5; hgDAF12 agonist: 0.4; DAX1 inh-2: 0.9

What do the screens show for `CC(O)c1nc2cc([N+](=O)[O-])ccc2n1Cc1ccccc1` (centres undefined)?
SMARCA2 activ: -3.7; hcDAF12 agonist: -1.5; ssDAF12 agonist: -1.4; DAX1 inh-1: -0.2; hgDAF12 agonist: -1.2; DAX1 inh-2: -0.9

How did O=C(NC(=S)Nc1ccc2cn[nH]c2c1)c1ccccc1 do in these assays?
SMARCA2 activ: 4.4; hcDAF12 agonist: 4.4; ssDAF12 agonist: -0.1; DAX1 inh-1: 3.6*; hgDAF12 agonist: 11.8*; DAX1 inh-2: 2.4

Results for Cc1cccc(N2CCN(C(=O)c3cc4c(=O)n(C)c5ccccc5c4n3C)CC2)c1C ?
SMARCA2 activ: -1.4; hcDAF12 agonist: -2.5; ssDAF12 agonist: 1.9*; DAX1 inh-1: 1.0; hgDAF12 agonist: -1.6; DAX1 inh-2: -0.8
